In ChEMBL document CHEMBL3433997, “St. Jude Leishmania screening dataset” (2016):

Assays:
Type in all cases: functional
[1] = biological target: Solute carrier family 2, facilitated glucose transporter member 1 (Homo sapiens) (UniProt P11166); assay: ST_JUDE_LEISH: Cytotoxicity at 2uM final concentration against transgenic Leishmania Mexicana promastigotes LmGLUT1 that are glucose transport deficient and complemented with the human glucose transporter GLUT1. Activity is measured by DNA content using SYBR green in vitro
[2] = biological target: Hexose transporter 1 (Plasmodium falciparum) (UniProt O97467); assay: ST_JUDE_LEISH: Cytotoxicity at 2uM final concentration against transgenic Leishmania Mexicana promastigotes LmPfHT that are glucose transport deficient and complemented with the Plasmodium falciparum hexose transporter. Activity is measured by DNA content using SYBR green in vitro
[3] = biological target: Glucose transporter (Leishmania mexicana) (UniProt O61059); assay: ST_JUDE_LEISH: Cytotoxicity at 2uM final concentration against transgenic Leishmania Mexicana promastigotes LmGT2 that are glucose transport deficient and complemented with the L. Mexicana glucose transporter 2. Activity is measured by DNA content using SYBR green in vitro

Solute carrier family 2, facilitated glucose transporter member 1 (Homo sapiens), sequence (P11166 whole entry): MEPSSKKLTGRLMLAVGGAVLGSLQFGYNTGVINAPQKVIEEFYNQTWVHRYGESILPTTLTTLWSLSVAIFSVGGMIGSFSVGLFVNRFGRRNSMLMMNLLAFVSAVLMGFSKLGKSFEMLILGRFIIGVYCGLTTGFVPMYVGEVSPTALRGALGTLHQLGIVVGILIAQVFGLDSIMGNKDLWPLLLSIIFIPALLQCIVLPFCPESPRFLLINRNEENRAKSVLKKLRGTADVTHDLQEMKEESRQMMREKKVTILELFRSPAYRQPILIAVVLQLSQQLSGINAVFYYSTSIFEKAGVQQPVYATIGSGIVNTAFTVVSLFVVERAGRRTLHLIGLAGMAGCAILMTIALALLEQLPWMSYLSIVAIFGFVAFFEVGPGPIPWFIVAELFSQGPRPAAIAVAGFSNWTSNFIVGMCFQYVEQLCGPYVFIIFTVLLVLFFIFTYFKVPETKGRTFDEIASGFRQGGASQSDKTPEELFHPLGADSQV

Row | SMILES | inhibition [1] [%] | inhibition [2] [%] | inhibition [3] [%]
1 | O=C(Nc1ccc(-c2nc3ccccc3[nH]2)cc1)c1cccc(S(=O)(=O)N2CCOCC2)c1 | 4.9 | 5.13 | 4.05
2 | Cn1nc2ccc3ccccc3c2nc1=N | 59.2 | 44.1 | 18.6
3 | NCc1ccc(CNCc2cccc(-c3cccc(-c4nc5ccccc5[nH]4)c3)c2)cc1 | 1.02 | -3.61 | 3.76
4 | N#Cc1cccc(NC(=O)Nc2ccc(-c3ccc(-c4nc5cc(C(F)(F)F)ccc5[nH]4)cc3)cc2)c1 | 3.68 | 1.32 | 4.14
5 | COc1ccc2nccc([C@@H](O)CN3CCC(NC(=O)C(=Cc4ccc(C#N)cc4)c4ccc(-c5ccccc5)cc4)CC3)c2c1 | 1.28 | 0.19 | -0.89
6 | CN1CCC(c2c[nH]c3ccc(NC(=O)Nc4ccc(-c5ccncc5)cc4Cl)cc23)CC1 | 1.45 | 1.38 | 2.14
7 | COCCN1CCC(CNCC(C)(C)c2nc(-c3ccc(Cl)c(O)c3)c(-c3ccncc3)[nH]2)CC1 | 7.22 | 7.6 | 7.7
8 | CC(C)CNCc1cccc(-c2ccc(CN(C(=O)NCCc3ccccc3)C3CCN(Cc4ccccc4)CC3)cc2)c1 | 75.8 | 79.1 | 56.8
9 | CN(CCO)Cc1ccc(-c2ccc(NS(=O)(=O)c3cccc4cccnc34)cc2)cc1 | 75.1 | 81.8 | 80.8
10 | COc1cccc(CNC(=O)c2ccnc(-c3ccc(CNCCOc4ccccc4)cc3)c2)c1 | 1.12 | 1.69 | 1.51
11 | CC(=O)Nc1ncc(C(=O)Nc2ccc(-c3cccc(-c4nc5cc(C(F)(F)F)ccc5[nH]4)c3)cc2)s1 | -2.18 | -2.1 | -2.74
